Composite z-score and z-score data for 15 compounds are collected here from PubChem BioAssay.

For assay [1], the system named is Human papillomavirus type 1a protein E7 (residues 44-93). Description: HPV1a E7 fragment binders on microarrays, primary screen, biochemical, small-molecule microarray, residues 44-93, 635 nm fluorescence (AID 1108).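 Further: E7 fragment applied at 1 µg/mL in TBST for 1 h at 4 C; score combines spot fluorescence with its signal to noise ratio.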 Particulars: small-molecule microarray binding, fluorescence 635 nm; higher = more signal.
Assay [2] is described as follows: modulators of HCV replicon luciferase signal, primary screen, HCV replication inhibitor project, Huh7 cells, luciferase reporter (AID 1109).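 Further: huh7 hepatoma cells harbouring a luciferase neomycin HCV replicon reporter; luciferase luminescence as measure of HCV replicon replication; test concentration not given here.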 Particulars: 48 h, higher = more signal. For orientation: Replicon systems follow genome replication, usually without infectious particles.
The target of assay [3] is Left-right determination factor 2 (Homo sapiens) (UniProt O00292). Put plainly: LEFTY2 binders on small-molecule microarrays, primary screen, biochemical, small-molecule microarray, 635 nm fluorescence scan (AID 1110). Particulars: LEFTY2 binding, higher = more signal.
In assay [4] the target is Calmodulin-1 (Homo sapiens) (UniProt P0DP23). Description: CALM1 binders on microarrays, EGTA buffer, profiling panel, biochemical, small-molecule microarray, Cy5-labelled CALM1 (AID 1111).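 Further: labelled calmodulin applied in Tris saline Tween buffer holding calcium plus EGTA and DTT.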 Particulars: Cy5-CALM1 binding fluorescence, higher = more signal.
The target is the same in assay [5]. Put plainly: calcium-bound CALM1 binders on microarrays, profiling panel, artefact control for SMM control-protein annotation, biochemical, small-molecule microarray, Cy5-labelled CALM1, plus calcium (AID 1112).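 Further: score merges spot fluorescence with signal to noise from triplicate slides.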 Particulars: Cy5-CALM1 binding fluorescence, higher = more signal.
Assay [6] can be described thus: small-molecule microarray binders of probe aWnt5a, primary screen, biochemical, biotinylated probe, 635/667 nm fluorescence (AID 1113).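 Further: score merges 667 nm fluorescence intensity with signal-to-noise per printed feature.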 Conditions: higher = more signal.
Assay [7] in a line: small-molecule microarray binders of probe aShh, primary screen, biochemical, biotinylated probe, 635/667 nm fluorescence (AID 1114).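 Further: probe is biotin-labelled aShh protein from a stem cell growth factor screen; measures binding of labelled protein to compounds printed on the slide; score merges feature fluorescence at 667 nm with signal-to-noise.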 Conditions: higher = more signal.
Assay [8] in a line: small-molecule microarray binders of probe aNog, primary screen, biochemical, biotinylated probe, 635/667 nm fluorescence (AID 1115).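 Further: probe is biotinylated aNog protein used at 0.15 µg/mL for 1 h at 4 C; z-score combines 667 nm fluorescence of each spot with its signal to noise.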 Particulars: higher = more signal.
The target in assay [9] is Torsin-1A-interacting protein 1 (Homo sapiens) (UniProt Q5JTV8). Description: LAP1 binders from COS7 cell lysate, primary screen, small-molecule microarray, 635/667 nm fluorescence (AID 1116). Conditions: COS7-hLAP1 lysate binding, 635 nm fluorescence, higher = more signal.
Assay [10] deals with Alpha-bungarotoxin (Bungarus multicinctus) (UniProt P60615). Description: alpha-bungarotoxin binders on microarray, profiling panel, artefact control for SMM control protein annotation, biochemical, small-molecule microarray, Alexa647 label, 635/667 nm fluorescence (AID 1117). Particulars: alpha-BTX-A647 binding fluorescence, higher = more signal.
Chain of Alpha-bungarotoxin (Bungarus multicinctus) (P60615 whole entry, looked up): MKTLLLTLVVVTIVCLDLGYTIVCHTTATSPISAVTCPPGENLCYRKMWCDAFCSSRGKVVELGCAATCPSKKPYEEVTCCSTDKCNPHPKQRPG

Chain of Left-right determination factor 2 (Homo sapiens) (O00292 whole entry, looked up): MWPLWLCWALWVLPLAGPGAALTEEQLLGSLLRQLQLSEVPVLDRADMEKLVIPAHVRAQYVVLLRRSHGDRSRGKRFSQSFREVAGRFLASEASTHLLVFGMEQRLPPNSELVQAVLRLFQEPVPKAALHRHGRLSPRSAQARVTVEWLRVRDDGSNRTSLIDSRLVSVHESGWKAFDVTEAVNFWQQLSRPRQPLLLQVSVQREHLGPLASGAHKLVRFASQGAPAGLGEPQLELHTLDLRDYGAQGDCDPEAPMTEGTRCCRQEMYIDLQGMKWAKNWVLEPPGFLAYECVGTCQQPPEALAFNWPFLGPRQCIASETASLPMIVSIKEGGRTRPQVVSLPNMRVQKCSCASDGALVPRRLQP
Chain of Torsin-1A-interacting protein 1 (Homo sapiens) (Q5JTV8 whole entry, looked up): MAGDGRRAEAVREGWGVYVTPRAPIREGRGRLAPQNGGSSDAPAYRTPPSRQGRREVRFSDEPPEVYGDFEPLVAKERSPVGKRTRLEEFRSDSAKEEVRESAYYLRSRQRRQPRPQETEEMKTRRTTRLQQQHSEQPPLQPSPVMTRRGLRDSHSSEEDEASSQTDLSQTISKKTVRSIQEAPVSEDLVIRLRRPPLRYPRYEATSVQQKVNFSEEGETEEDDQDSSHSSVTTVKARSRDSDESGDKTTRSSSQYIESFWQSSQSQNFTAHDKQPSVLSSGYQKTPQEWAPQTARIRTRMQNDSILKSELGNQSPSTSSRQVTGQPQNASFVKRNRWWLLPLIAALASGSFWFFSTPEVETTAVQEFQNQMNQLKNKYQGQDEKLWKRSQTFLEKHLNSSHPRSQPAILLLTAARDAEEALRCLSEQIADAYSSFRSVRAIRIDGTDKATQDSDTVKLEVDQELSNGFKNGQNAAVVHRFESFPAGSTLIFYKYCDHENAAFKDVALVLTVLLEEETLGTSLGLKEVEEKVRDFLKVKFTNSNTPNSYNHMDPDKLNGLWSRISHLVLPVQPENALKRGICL

`O=C1O[C@@H](c2ccccc2)[C@@H](c2ccccc2)N2[C@@H](c3ccccc3OCCO)[C@]3(C(=O)Nc4ccc(C#CC5=CCCCC5)cc43)[C@@H](C(=O)NC[C@H](O)c3ccccc3)[C@H]12`: the composite z-score in assay [1] was 1.35; in [3] it was 0.556; in assay [4], 1.08; in assay [5], 0.0728; in [6], 0.0388; in assay [7], -0.0709. Further, the composite z-score in assay [8] is 0.0483; in assay [9] it was 0.519; in assay [10] it was 1.31. In assay [2], this compound displayed a z-score of -3.33.
For `COc1ccc(C(O)C2C=CC3C(=O)N(Cc4ccccc4)C(=O)C3N2n2cnnc2)c2ccccc12` (stereo not given), the composite z-score was 1.52 in assay [1]; -1.55 in assay [3]; 0.0664 in assay [4]; -0.269 in [5]; -0.12 in assay [6]; -0.195 in [7]. Further, the figures for the composite z-score in assay [8], in assay [9] and in [10] were 0.657, 1.2 and -0.438, respectively. Also, the z-score in assay [2] was -0.6.
In the case of `CN1C(=O)C2C=CC(C(O)Cc3ccccc3)N(N(c3ccccc3)c3ccccc3)C2C1=O` (stereo not given), the composite z-score in assay [1] is 0.501; in assay [3], -0.268; in [4], -0.0282; in assay [5] it was 0.372; in assay [6], 0.0438; in assay [7], 0.0469. Besides, the composite z-score was determined as 1.14 in [8], 0.368 in assay [9] and 0.678 in [10]. In [2], this compound yielded a z-score of -0.251.
On to `CO[C@H]1O[C@H](CO)[C@@H](OC(=O)Nc2ccc(C(F)(F)F)cc2)[C@H](OC(=O)Nc2ccc3c(c2)OCO3)[C@H]1OC(=O)Nc1ccc2c(c1)OCO2`, for which the composite z-score in assay [1] is 1.33; in [3], 0.0746; in assay [4], 1.84; in assay [5], -0.367; in [6], 0.0438; in assay [7] it was 0.0437. In addition, the composite z-score in [8] was found to be 0.925; in assay [9] it was 2; in assay [10], 0.648. This compound also displayed a z-score in [2] of -2.79.
For `C=CC[C@@]12N=C(c3ccc(OCCCO)cc3)O[C@@H]1c1ccccc1N(CCS(=O)(=O)c1ccccc1)C2=O`, the composite z-score is 1.38 in assay [1]; 0.526 in assay [3]; 1.69 in [4]; 0.727 in [5]; -0.0303 in [6]; 0.147 in assay [7]. Further, the results for the composite z-score in assay [8], in assay [9] and in assay [10] were -0.0569, 0.676 and 0.448, respectively. In assay [2], this compound showed a z-score of -0.925.
As for `COCCCNC(=O)[C@]1(Cc2ccccc2CN=[N+]=[N-])N=C(c2ccc(OCCCO)cc2)O[C@@H]1c1ccccc1`, the composite z-score in assay [1] was 1.4; in assay [3], -0.369; in assay [4], 0.486; in assay [5], 0.0518; in assay [6], 0.0519; in assay [7], -0.279. Further, the composite z-score was -0.225 in [8], 1 in assay [9] and 0.543 in assay [10]. Further, in [2], the z-score is -3.18.
Regarding `CC(C)(C)N1CC=CC23O[C@@H]4C=CCOC(=O)[C@@H]4[C@H]2C(=O)N(CCCO)[C@@H]3C1=O` (stereo not given in full), the composite z-score in assay [1] is -0.62; in [3], -2.12; in assay [4] it was -1.03; in assay [5] it was 0.392; in assay [6], -0.232; in assay [7], -0.297. Further, the composite z-score was -0.425 in [8], 0.412 in assay [9] and -2.03 in assay [10]. In assay [2], this compound displayed a z-score of 0.104.
Turning to `COC(=O)[C@@]1(Cc2ccccc2)[C@H]2c3cc(C(=O)N4CCCC4)n(Cc4ccsc4Br)c3C[C@H]2CN1C(=O)c1ccccc1`, the composite z-score is 1.45 in assay [1]; -0.505 in assay [3]; 1.6 in [4]; 1.17 in [5]; 0.332 in [6]; -0.0789 in [7]. Besides, the composite z-score was 1.99 in assay [8], 0.545 in assay [9] and 1.23 in [10]. In assay [2], this compound had a z-score of -2.73.
As for `CC(C)C(O)C1C=CC2C(=O)N(C)C(=O)C2N1Nc1ccccc1` (stereo not given), the composite z-score is 0.0819 in assay [1]; 0.163 in [3]; 0.774 in assay [4]; -0.473 in assay [5]; 0.175 in assay [6]; 0.679 in assay [7]. Also, the composite z-score was determined as 1.66 in assay [8], 2.27 in [9] and 1.25 in assay [10]. In assay [2], this compound yielded a z-score of 0.247.
As for `COCCCNC(=O)[C@]1(CCC(=O)OC(C)(C)C)N=C(c2ccc(OCCCO)cc2)O[C@@H]1c1ccccc1`, the composite z-score in assay [1] was 1.49; in assay [3], -0.737; in assay [4], 1.59; in [5] it was 1; in [6], -0.0203; in assay [7], -0.0248. In addition, the composite z-score in assay [8] is -0.0076; in assay [9] it was 1.49; in assay [10], 1.6. In addition, in assay [2], the z-score was -0.151.
On to `C=C(COC)/C(=C/C[C@@H](OC(=O)c1ccncc1)c1cccc(OCCO)c1)c1cnc2ccccc2c1`, for which the composite z-score in assay [1] is 0.429; in assay [3], 1.04; in assay [4] it was 1.3; in assay [5], -0.102; in [6], -0.0161; in assay [7] it was 0.259. The composite z-score turned out to be 0.581 in [8], 1.54 in assay [9] and 3.87 in assay [10]. Besides, the z-score in assay [2] is -3.87.
Turning to `CC(C)CNC(=O)[C@@H]1c2ccccc2C(=O)N(Cc2cc(F)cc(C(F)(F)F)c2)[C@H]1c1ccc(CO)cc1`, the composite z-score was -0.0365 in assay [1]; -0.0784 in [3]; 0.0981 in assay [4]; -0.025 in [5]; -0.0459 in assay [6]; 0.0639 in assay [7]. Moreover, the composite z-score in assay [8] was -0.579; in [9], 0.662; in assay [10], -0.694. Besides, the z-score in assay [2] is -0.604.
Turning to `C=CCNC(=O)[C@@H]1[C@H]2C(=O)O[C@H](c3ccccc3)[C@H](c3ccccc3)N2[C@H](c2ccccc2OCCO)[C@@]12C(=O)N(C(=O)OCCOC)c1ccc(C#CC3=CCCCC3)cc12`, the composite z-score was 0.829 in assay [1]; 0.167 in assay [3]; 0.743 in assay [4]; -0.0835 in assay [5]; -0.124 in assay [6]; -0.0553 in [7]. The values for the composite z-score in assay [8], in [9] and in assay [10] were 0.394, 1.15 and 1.59, respectively. Moreover, in assay [2], the z-score is -2.12.
Regarding `O=C1OCC=C[C@H]2OC34C=CCN(Cn5nnc6ccccc65)C(=O)[C@H]3N(CCCCCCO)C(=O)[C@@H]4[C@@H]12` (stereo not given in full), the composite z-score is -0.0554 in assay [1]; -1.14 in assay [3]; -0.129 in assay [4]; -0.004 in [5]; -0.152 in assay [6]; -0.16 in assay [7]. Also, the composite z-score in assay [8] was 0.162; in [9], 3.14; in [10] it was -0.608. In [2], this compound returned a z-score of -0.113.
As to `COc1ccc([Si](C)(C)[C@@H]2[C@@H](CC(=O)N3CCC[C@H]3CO)O[C@]3(C(=O)N(Cc4ccc(N5C(=O)c6cccc7cccc5c67)cc4)c4ccccc43)[C@H]2C)cc1`, the composite z-score was 1.45 in assay [1]; 0.515 in [3]; 0.692 in [4]; -0.292 in [5]; -0.0437 in [6]; 0.14 in [7]. Also, the composite z-score in assay [8] was -0.37; in assay [9], 1.44; in assay [10] it was 1.82. Also, the z-score in assay [2] is -2.25.
